Source: PubChem BioAssay (National Center for Advancing Translational Sciences (NCATS))
LASV entry inh = blocks Lassa virus binding to or entry into cells | Lassa virus pseudotype entry inhibition, cell reporter | Potency, µM (top dose mostly 37.9 µM), without a hit: top-dose activity change, negative = inhibition, hits mostly inhibitors | 300,000 compounds, 1.2% hits | AID 540256; calls by dose curve; tested in HEK293 cells; also: nearly all actives have a fitted effect of over 50% in size
MARV entry inh = blocks Marburg virus binding to or entry into cells. Marburg virus pseudotyped entry inhibition, cell reporter. Potency, µM (titrated, usually from 37.8 µM), for inactives: top-dose activity change, negative = inhibition, usual class: inhibitors. 300,000 compounds, 1.8% hits; calls by dose curve; tested in HEK293 cells
Vaccinia mCherry = inhibitors of vaccinia virus infection (mCherry reporter signal). Vaccinia virus mCherry reporter infection, fluorescence. Potency, µM (highest dose often 36.5 µM), for the others: top-dose activity change, negative = inhibition, actives largely listed as inhibitors. 310,000 compounds, 0.63% hits. AID 720579; calls by dose curve; tested in A549 cells; also: nearly all actives have a fitted effect of over 35% in size
Vaccinia Venus = inhibitors of vaccinia virus (Venus reporter). Vaccinia virus Venus reporter expression, fluorescence. Potency, µM (titrated, usually from 36.5 µM), for inactives: top-dose activity change, negative = inhibition, hits mostly inhibitors. 330,000 compounds, 0.46% hits. AID 720580; calls by dose curve; tested in A549 cells; also: nearly all actives have a fitted effect of over 30% in size
FMDV inh = blocks foot and mouth disease virus. FMDV antiviral cell-based qHTS. AID 1159524. 410,000 compounds, 1.2% hits. Potency, µM (titrated, usually from 57.9 µM), for the others: at the top dose activity change, negative = inhibition, most hits filed as inhibitors; calls by dose curve; tested in HEK293T cells; also: read-out not given here; nearly all actives have a fitted effect of over 45% in size
* marks the source's active call; other numbers are inactive results; [ ] = dose if it differs, or a comment. Hits are enriched below; roughly 3.2% of the tested compounds scored in any of these assays. % is scaled to controls: 0 for no effect and ±100 for the full control effect; potency is read from the fitted curve at half-maximal effect.

`CCCn1c(SCc2nc3ccccc3s2)n[nH]c1=O` gave LASV entry inh -27%, MARV entry inh 25%[46.1 µM], Vaccinia mCherry -2%, Vaccinia Venus 2% and FMDV inh 55%.
For CCn1c(SCC(=O)c2[nH]c(C)c(C(C)=O)c2C)nnc1-c1ccccc1 the results were LASV entry inh -15%, MARV entry inh inconclusive, Vaccinia mCherry inconclusive, Vaccinia Venus inconclusive and FMDV inh 25µM*.
O=C(c1ccc2c(=O)n(CCc3ccccc3)c(=O)[nH]c2c1)N1CCN(C(=O)c2ccco2)CC1 was read as Vaccinia mCherry 0% and Vaccinia Venus -17%.
Screening CCOc1ccc(C(Nc2cccnc2)c2cc(Cl)c3cccnc3c2O)cc1 (stereo not given) returned LASV entry inh inconclusive, MARV entry inh inconclusive, Vaccinia mCherry inconclusive, Vaccinia Venus inconclusive and FMDV inh -14%.
For COc1cc(/C=C2/SC(=Nc3ccc(O)cc3)NC2=O)ccc1O the results were Vaccinia mCherry 13µM*, Vaccinia Venus 44% and FMDV inh -4%.
Screening CC(C)=CCCC(C)=CCON=C1C[C@@H](O)[C@@H](O)[C@@H]2[C@H]3C(=O)N(C[C@@H]4CCCO4)C(=O)[C@@H]3CC[C@H]12 returned MARV entry inh 22%[14.2 µM].
Screening CN(Cc1ccccc1)C(=O)CCn1c(=O)c2cccn2c2cccnc21 returned FMDV inh 7%.
For COC(=O)C1=C(N)Oc2cc(C)[nH]c(=O)c2[C@@H]1c1ccncc1 the results were MARV entry inh 3%.
`CC1CC(CCN)(c2ccccc2)C(C)CN1C` (stereo not given) gave LASV entry inh 6%, MARV entry inh 4µM*, Vaccinia mCherry inactive[7.34 µM], Vaccinia Venus 7%[7.34 µM] and FMDV inh 9%.
Screening CC1CN(CCCSc2ccc(Cl)cc2)CC(C)O1 (stereo not given) returned LASV entry inh -7%, MARV entry inh -25%[46.1 µM], Vaccinia mCherry -8%, Vaccinia Venus -19% and FMDV inh -22%.
Screening O=C(NCCN1CCCCC1)c1ccc(Cn2c(SCc3cccc(F)c3)nc3cccnc32)cc1 returned MARV entry inh 4.5µM*, Vaccinia mCherry -18%, Vaccinia Venus -14% and FMDV inh -10%.
For O=C(CSC1=NCCN1)NC(c1ccccc1)c1ccccc1 the results were LASV entry inh inconclusive, MARV entry inh -18%, Vaccinia mCherry -5%, Vaccinia Venus -14% and FMDV inh 32µM*.
COc1ccc2c(c1)[nH]c1c(N3CCSCC3)ncnc12 was read as LASV entry inh inconclusive, MARV entry inh inconclusive, Vaccinia mCherry inconclusive, Vaccinia Venus -25% and FMDV inh 25µM*.
CC(C)[C@H](CO)Nc1nc(Nc2ccc(Cl)c(C(=O)O)c2)c2ncn(C(C)C)c2n1 was read as Vaccinia mCherry inactive, Vaccinia Venus -10% and FMDV inh -22%.
For Cc1ccc2cc(C#N)c(NCCNC(=S)NCCCN(C)C)nc2c1C the results were Vaccinia mCherry inconclusive, Vaccinia Venus 13µM* and FMDV inh -22%.
For NC(=S)N/N=C/c1c(O)ccc2ccccc12 the results were FMDV inh 2%.
Screening CCOc1ccccc1NC(=O)Nc1cccc(S(N)(=O)=O)c1 returned LASV entry inh inconclusive, MARV entry inh -26%, Vaccinia mCherry inactive, Vaccinia Venus 3% and FMDV inh 3%.
Cc1cc(C)c2c(CCl)cc(=O)oc2c1 was read as LASV entry inh inconclusive, MARV entry inh inconclusive, Vaccinia mCherry -20%, Vaccinia Venus inconclusive and FMDV inh 28µM*.
`OCC[N+]1(CCc2ccccc2)CCOCC1` gave Vaccinia mCherry inactive and Vaccinia Venus -5%.
Screening Cc1nn(C)cc1CN1CCOc2ccc(C(C)(O)COc3ccccc3)cc2C1 (stereo not given) returned Vaccinia mCherry -4%, Vaccinia Venus inconclusive and FMDV inh -10%.
`O=C1O[C@H](Nc2ccc(Br)cn2)c2ccccc21` gave MARV entry inh 5%.
For Cc1cc2c(c(-c3nc4ccccc4s3)c1)OC(CNC(=O)CCc1cccnc1)C2 (stereo not given) the results were Vaccinia mCherry -8%, Vaccinia Venus 14% and FMDV inh 12%.
For O=C(c1ccccc1)C(CN1CCCC1)c1ccccc1 (stereo not given) the results were LASV entry inh 7.9µM*, MARV entry inh 7.1µM*, Vaccinia mCherry inconclusive, Vaccinia Venus 16µM* and FMDV inh 3.5µM*.
Screening CC#C[C@H](C)[C@@H](OCOC)[C@H](C[C@H](C)Cc1cc(Br)cc(OCc2ccccc2)c1OC)OC returned MARV entry inh -10%[14.2 µM].
Screening CCCCCCCCCC[N+](C)(C)CC/C=C1/c2ccccc2Sc2ccc(Cl)cc21 returned Vaccinia mCherry inconclusive, Vaccinia Venus 11µM* and FMDV inh inconclusive.
CCC1CN(C(=O)N2CCC(C(=O)N3CCN(c4cc(C)ccc4C)CC3)CC2)c2ccccc2O1 (stereo not given) was read as LASV entry inh 7%[46.1 µM], Vaccinia mCherry inconclusive, Vaccinia Venus inconclusive and FMDV inh 18µM*.
O=C(O)c1ccccc1N/N=C/c1cc(Br)cc(Br)c1O was read as LASV entry inh inconclusive, MARV entry inh 15µM*, Vaccinia mCherry -22%, Vaccinia Venus -5% and FMDV inh -2%.
Screening O=S(=O)(c1ccc(NC(=S)NN=Cc2ccccc2O)cc1)N1CCCCC1 returned LASV entry inh 6.3µM*, MARV entry inh inconclusive, Vaccinia mCherry 13µM*, Vaccinia Venus inconclusive and FMDV inh -24%.
`Nc1nn(-c2ccccc2)c(N)c1N=Nc1cccc(F)c1` gave FMDV inh 43%.
For COc1ccc(CCNc2nc(-c3sc(C)nc3C)cs2)cc1OC the results were LASV entry inh inconclusive, MARV entry inh inconclusive and FMDV inh 25µM*.
For CCN1Cc2c(/C=C/c3ccccc3)nc3ccc(OC)cc3c2N(c2cccc(Cl)c2)C1 the results were Vaccinia mCherry inconclusive, Vaccinia Venus inconclusive and FMDV inh 40µM*.
`Cc1nn2c(NCCN3CCOCC3)c3c(nc2c1-c1ccccc1)CCCC3` gave LASV entry inh -19%[46.1 µM], MARV entry inh inconclusive, Vaccinia mCherry inactive, Vaccinia Venus 9% and FMDV inh -12%.
Screening COc1ccc2ccccc2c1CN1CCCC(n2cc(C(=O)N3CCCC3)nn2)C1 (stereo not given) returned Vaccinia mCherry -4%, Vaccinia Venus -1% and FMDV inh 12%.
`Cc1noc(N)c1C1(O)C(=O)Nc2c(Cl)cc(Cl)cc21` (stereo not given) gave LASV entry inh -23%[46.1 µM], MARV entry inh 4%[46.1 µM], Vaccinia mCherry inconclusive, Vaccinia Venus -19% and FMDV inh -14%.
